In PubChem BioAssay (NCI) one finds growth data, which are given here for 38 molecules.

The structures appear in SMILES notation. Compounds without any hit were thinned out: in the full panel of roughly 83,000, 20% have a hit.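 Activity criterion: percent growth below 10, measured after cells in 96-well plates were exposed to a single compound concentration for 48 hours.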 Calls of active or inactive are those of the source.

One assay relates to SK-OV-3 ovarian. Kind of assay: NCI-60 one-dose screen, 48 h (100 = growth as untreated, 0 = no growth, -100 = all killed). As to conditions: 10 µM unless noted.
Take `COc1ccc(NC(=O)c2sc3c(=O)[nH]c(C(F)(F)F)nc3c2C)cc1`: the growth is 98.5% (inactive).
For `O=C(Nc1cccc(Cl)c1)Nc1ccccc1Cl`, the growth was 101% (inactive).
Same read-out and setting: the value for `NC(=O)N/N=C\c1ccc([N+](=O)[O-])o1` was 114% (inactive).
As for `CCN(CC)Cc1cc(Nc2ccnc3ccc(OC)cc23)ccc1O`, the growth was 73.6% (inactive).
Still for that read-out and setting: the value for `CC(C)(C)c1nn(-c2ccccc2)c2c1C(=O)CSC(c1ccc3c(c1)OCO3)N2` (stereo not given) was 95.4% (inactive).
Take `CN(C)N1C(=O)c2c(Cl)c(Cl)c(Cl)c(Cl)c2C1=O`: the growth is 106% (inactive).
With `O=c1c2cc(Cl)ccc2oc2ccc(OCCCCCN3CCCCC3)cc12`, the growth is 98.3% (inactive).
Take `C=CCOc1ccc2c(C)cc(=O)oc2c1`: the growth was 117% (inactive).
Turning to `O=C(CSc1nc2c(n1Nc1ccccc1)-c1ccccc1SC2)Nc1nccs1`, the growth was 109% (inactive).
With `CCNC(=O)c1ccc2c(c1)nc(-c1ccc(Cl)cc1)n2-c1cc(C(C)(C)C)[nH]n1`, the growth is 26.9% (inactive).
For `CC(C)CC1NC(=O)C(CC(C)C)N(CO)C1=O` (stereo not given), the growth was 102% (inactive).
Same read-out and setting: the value for `CCn1c(=O)c(C(=O)NCCCO)c(O)c2ccccc21` was 115% (inactive).
In the case of `COc1cc(NCC(O)CN(CC(C)C)CC(C)C)c2ncccc2c1` (stereo not given), the growth was 87.4% (inactive).
`CC(=O)Nc1ccc(/C=N/N2CCCCCC2)cc1`: the growth is 99.9% (inactive).
Regarding `O=c1oc2ccccc2cc1-c1cc(-c2ccc(-c3cc(-c4cc5ccccc5oc4=O)nc(-c4cc5ccccc5oc4=O)c3)cc2)cc(-c2cc3ccccc3oc2=O)n1`, the growth was 94.3% (inactive).
On the same count and under the same terms, the value for `CCN(CC)c1ccc(/C=N/N=C(N)N)cc1` was 37.6% (inactive).
Still for that read-out and setting: in the case of `Cc1ccc(C)c2c1SC1=NNC(Oc3ccc(Cl)cc3)=C(C#N)C(=N)N12` it was 95.7% (inactive); in that of `CCOC(=O)C(Cc1ccccc1)n1c(O)c(/C=N/c2ncc(Cc3ccc(Cl)cc3Cl)s2)sc1=S` (stereo not given), 0.0373% (active).
For the molecule `COc1ccc(-c2cnc(-c3ccncc3-c3cccc(OC)c3)o2)cc1`, the growth was -5.44% (active).
Same read-out and setting: the value for `Cc1ccc(OC2=C(C#N)C(=N)N3C(=NN2)Sc2c(C)ccc(C)c23)cc1` was 96.2% (inactive).
Take `O=C(Nc1ccncc1)C(=O)c1cn(S(=O)(=O)c2cccc(Cl)c2F)c2ccccc12`: the growth was 97.3% (inactive).
Take `CN1C(=O)NC(Cc2c[nH]c3c(Cl)cccc23)C1=O` (stereo not given): the growth was 113% (inactive).
On to `COc1ccc(C(=O)OC2C(OC3C(O)COC(O[C@H]4C[C@H]5[C@@H]6CC=C7C[C@@H](O)CC[C@]7(C)[C@H]6CC[C@]5(C)[C@H]4[C@H](C)C(=O)CCC(C)C)C3OC(C)=O)OCC(O)C2O)cc1` (stereo not given in full), for which the growth is -44.1% (active).
Take `C[C@@H]1N=C(c2ccc3ccccc3c2)Nc2nc3ccccn3c2C1=O`: the growth is 40.5% (inactive).
On to `O=[N+]([O-])c1ccc(N=Nc2c(NNc3ccc([N+](=O)[O-])cn3)cc(S(=O)(=O)O)c3ccccc23)nc1`, for which the growth was 78% (inactive).
As for `CS(=O)(=O)c1ccc(C(=O)N/N=C/c2ccccc2Cl)cc1`, the growth was 88.3% (inactive).
On to `CC1=C(O)C(=O)CC1`, for which the growth was 107% (inactive).
For `O=C(N/N=C/c1ccc([N+](=O)[O-])cc1)c1ccccc1Nc1ccnc(C(F)(F)F)c1`, the growth is 84.9% (inactive).
Regarding `Cc1ccc(C(CN(C)C)C(=O)c2ccccc2)cc1` (stereo not given), the growth is 97.6% (inactive).
Still for that read-out and setting: in the case of `CN1CCC2(CC1)N=C(SCC(=O)Nc1cnc3ccccc3c1)C(c1ccc(Br)cc1)=N2` it was 54.9% (inactive); in that of `Cc1ccncc1NC=O`, 110% (inactive); in that of `Cc1c2c(cc3c1[nH]c1ccccc13)C=NCC2`, 96.5% (inactive).
Consider `O=S1(=O)NCCCN1CCNc1nccc(-c2c(-c3cccc(O)c3)nc3sccn23)n1`, for which the growth was 43.6% (inactive).
On to `CCc1c(C)c2ccc(O)c(-c3cc(-c4ccccc4)c(C#N)c(=O)[nH]3)c2oc1=O`, for which the growth was 95.9% (inactive).
Still for that read-out and setting: the value for `COc1ccc2nc3cc(Cl)ccc3c(NC(=O)CSc3ccc(Cl)cc3)c2c1` was -94.2% (active).
In the case of `C=CC(=O)N1CN(C(=O)C=C)CN(C(=O)C=C)C1`, the growth was 99% (inactive).
In the case of `CCCC(CCC)(C(N)=O)C(=O)O`, the growth was 105% (inactive).
Turning to `C=CCCCCOc1cccc(/C=C2\N=C3SCCCN3C2=O)c1`, the growth is 97.7% (inactive).

In a further assay the test system is IGROV1 ovarian. Described as above. Conditions: 10 µM unless noted.
Turning to `COc1ccc(NC(=O)c2sc3c(=O)[nH]c(C(F)(F)F)nc3c2C)cc1`, the growth is 90% (inactive).
As to `O=C(Nc1cccc(Cl)c1)Nc1ccccc1Cl`, the growth is 85.9% (inactive).
Take `NC(=O)N/N=C\c1ccc([N+](=O)[O-])o1`: the growth is 105% (inactive).
In the case of `O=c1c2cc(Cl)ccc2oc2ccc(OCCCCCN3CCCCC3)cc12`, the growth is 72% (inactive).
In the case of `C=CCOc1ccc2c(C)cc(=O)oc2c1`, the growth is 113% (inactive).
As for `CC(C)CC1NC(=O)C(CC(C)C)N(CO)C1=O` (stereo not given), the growth was 106% (inactive).
Turning to `CC(=O)Nc1ccc(/C=N/N2CCCCCC2)cc1`, the growth is 111% (inactive).
As to `O=c1oc2ccccc2cc1-c1cc(-c2ccc(-c3cc(-c4cc5ccccc5oc4=O)nc(-c4cc5ccccc5oc4=O)c3)cc2)cc(-c2cc3ccccc3oc2=O)n1`, the growth was 105% (inactive).
The same measure, in the same setting: the value for `CCN(CC)c1ccc(/C=N/N=C(N)N)cc1` was 63.3% (inactive).
On to `Cc1ccc(C)c2c1SC1=NNC(Oc3ccc(Cl)cc3)=C(C#N)C(=N)N12`, for which the growth is 87.8% (inactive).
Take `Cc1ccc(OC2=C(C#N)C(=N)N3C(=NN2)Sc2c(C)ccc(C)c23)cc1`: the growth was 87.7% (inactive).
Take `CN1C(=O)NC(Cc2c[nH]c3c(Cl)cccc23)C1=O` (stereo not given): the growth was 108% (inactive).
The same measure, in the same setting: the value for `O=[N+]([O-])c1ccc(N=Nc2c(NNc3ccc([N+](=O)[O-])cn3)cc(S(=O)(=O)O)c3ccccc23)nc1` was 84.9% (inactive); that for `CS(=O)(=O)c1ccc(C(=O)N/N=C/c2ccccc2Cl)cc1` was 107% (inactive); that for `O=C(N/N=C/c1ccc([N+](=O)[O-])cc1)c1ccccc1Nc1ccnc(C(F)(F)F)c1` was 75.3% (inactive).
Turning to `Cc1ccc(C(CN(C)C)C(=O)c2ccccc2)cc1` (stereo not given), the growth is 88.9% (inactive).
For the molecule `Cc1ccncc1NC=O`, the growth was 114% (inactive).
Same read-out and setting: in the case of `CCc1c(C)c2ccc(O)c(-c3cc(-c4ccccc4)c(C#N)c(=O)[nH]3)c2oc1=O` it was 101% (inactive); in that of `COc1ccc2nc3cc(Cl)ccc3c(NC(=O)CSc3ccc(Cl)cc3)c2c1`, -91.5% (active).
On to `C=CC(=O)N1CN(C(=O)C=C)CN(C(=O)C=C)C1`, for which the growth is 56.8% (inactive).
On to `CCCC(CCC)(C(N)=O)C(=O)O`, for which the growth is 119% (inactive).
In the case of `C=CCCCCOc1cccc(/C=C2\N=C3SCCCN3C2=O)c1`, the growth was 88.6% (inactive).
